Where “and” joins values, the source holds several entries; their conditions need not be identical. Equal entries are not always repeated. Among all 5,500 compounds or so, about 2,000 (36%) were called active. Inconclusive results (about 18%) are left out. No stated cut-off is given here; in the data, active means normalized growth mostly below about 0.91 (no sharp cut-off); inconclusive means no clear call, values can overlap the other calls; inactive means mostly above about 0.92. The list shows a part of the results.
Experiment: chemical genetic growth profiling, strain panel (AID 1159580);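 further: tested at 20 µM; growth read once vehicle control cultures reached saturation at 30 °C; 1 = growth at the plate median or of vehicle wells; lower values mean less growth of the strain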
Conditions: S. cerevisiae deletion strains, growth OD

Measured: normalized growth

O=C(/C=C/c1ccc(O)c(O)c1)O[C@@H]1C[C@](O)(C(=O)O)C[C@@H](O)[C@H]1O
inactive: locus YAL021C, strain ccr4, active compounds read low 1.05 | locus YAL026C, strain drs2, active compounds read low 0.979 | locus YAL030W, strain snc1, active compounds read low 0.983 | locus YBL061C, strain skt5, active compounds read low 0.992 | locus YBR009C, strain hhf1, active compounds read low 0.994 | locus YBR021W, strain FUR4, active compounds read low 0.992 | locus YBR023C, strain chs3, active compounds read low 1.03 | locus YBR171W, strain sec66, active compounds read low 0.95 | locus YBR229C, strain ROT2, active compounds read low 0.997 | locus YBR231C, strain swc5, active compounds read low 0.956 | locus YBR279W, strain paf1, active compounds read low 0.988 | locus YCL011C, strain gbp2, active compounds read low 0.985 | locus YCL016C, strain dcc1, active compounds read low 1.02 | locus YCL029C, strain bik1, active compounds read low 1.02 | locus YCL061C, strain MRC1, active compounds read low 1 | locus YCL069W, strain vba3, active compounds read low 0.964 | locus YCR088W, strain abp1, active compounds read low 0.968 | locus YDL005C, strain med2, active compounds read low 0.966 | locus YDL035C, strain GPR1, active compounds read low 0.984 | locus YDL040C, strain nat1, active compounds read low 0.98 | locus YDL074C, strain BRE1, active compounds read low 1.04 | locus YDL101C, strain DUN1, active compounds read low 1.02 | locus YDL185W, strain tfp1, active compounds read low 1.01 | locus YDL192W, strain arf1, active compounds read low 1 | locus YDR001C, strain nth1, active compounds read low 0.98 | locus YDR069C, strain doa4, active compounds read low 0.97 | locus YDR101C, strain arx1, active compounds read low 1.02 | locus YDR137W, strain rgp1, active compounds read low 0.98 | locus YDR150W, strain NUM1, active compounds read low 1.01 | locus YDR159W, strain sac3, active compounds read low 0.915 | locus YDR162C, strain NBP2, active compounds read low 1.01 | locus YDR195W, strain ref2 0.942 | locus YDR297W, strain sur2, active compounds read low 0.99 | locus YDR318W, strain mcm21, active compounds read low 1.01 | locus YDR334W, strain swr1, active compounds read low 0.974 | locus YDR335W, strain msn5, active compounds read low 0.973 | locus YDR388W, active compounds read low 1.01 | locus YDR392W, strain spt3, active compounds read low 0.997 | locus YDR502C, strain sam2, active compounds read low 1.02 | locus YEL003W, strain gim4, active compounds read low 0.976 | locus YEL037C, strain rad23, active compounds read low 0.973 | locus YEL061C, strain CIN8 (second series), active compounds read low 0.965 | locus YEL061C, strain CIN8, active compounds read low 1.01 | locus YER015W, strain faa2, active compounds read low 0.988 | locus YER016W, strain bim1, active compounds read low 0.968 | locus YER110C, active compounds read low 1.02 | locus YER111C, strain swi4, active compounds read low 0.976 | locus YER155C, strain BEM2 (second series), active compounds read low 0.993 | locus YER155C, strain BEM2, active compounds read low 1.01 | locus YER167W, strain BCK2, active compounds read low 1.01 | locus YFR010W, strain ubp6, active compounds read low 0.972 | locus YGL078C, strain dbp3, active compounds read low 1.01 | locus YGL086W, strain mad1, active compounds read low 1.02 | locus YGL167C, strain pmr1, active compounds read low 0.971 | locus YGL173C, strain kem1, active compounds read low 0.959 | locus YGL227W, strain vid30, active compounds read low 0.975 | locus YGL240W, strain doc1, active compounds read low 0.962 | locus YGL248W, strain PDE1, active compounds read low 1.01 | locus YGL253W, strain hxk2, active compounds read low 0.949 | locus YGR078C, strain PAC10, active compounds read low 1.03 | locus YGR135W, strain pre9, active compounds read low 0.997 | locus YGR252W, strain gcn5, active compounds read low 0.97 | locus YHR013C, strain ard1, active compounds read low 0.997 | locus YHR027C, strain rpn1, active compounds read low 0.985 | locus YHR030C, strain SLT2, active compounds read low 1.01 | locus YHR079C, strain IRE1 (second series), active compounds read low 1.01 | locus YHR079C, strain IRE1, active compounds read low 1 | locus YHR094C, strain hxt1, active compounds read low 1.02 | locus YHR129C, strain ARP1, active compounds read low 1 | locus YHR142W, strain chs7, active compounds read low 0.975 | locus YHR200W, strain rpn10, active compounds read low 1.02 | locus YIL066C, strain RNR3, active compounds read low 0.981 | locus YIL073C, strain SPO22, active compounds read low 1.02 | locus YIL125W, strain kgd1, active compounds read low 1.02 | locus YIR030C, strain dcg1, active compounds read low 1.01 | locus YJL092W, strain hpr5, active compounds read low 0.969 | locus YJL095W, strain BCK1 (second series), active compounds read low 0.953 | locus YJL095W, strain BCK1, active compounds read low 1.04 and 1.02 | locus YJL115W, strain asf1, active compounds read low 0.992 | locus YJL129C, strain trk1, active compounds read low 0.966 | locus YJL134W, strain LCB3, active compounds read low 1.01 | locus YJL154C, strain vps35, active compounds read low 0.976 | locus YJL164C, strain tpk1, active compounds read low 1.01 | locus YJL166W, strain qcr8, active compounds read low 0.974 | locus YJL168C, strain set2, active compounds read low 1 | locus YJL187C, strain SWE1 (second series), active compounds read low 1.03 | locus YJR043C, strain POL32, active compounds read low 1.01 | locus YJR066W, strain TOR1, active compounds read low 0.947 | locus YJR075W, strain HOC1, active compounds read low 1.04
